According to PubChem BioAssay AID2283127 (EPA ToxCast):
Records with an inconclusive call do not appear. The source made the active and inactive calls. The calls were made as follows: active = hit-call score of the fitted dose curve at least 0.9, where 1 is the maximum; inconclusive = response in the unintended direction; inactive = score below 0.9.

Target: human AKT serine/threonine Kinase 3 (AKT3), AKT3 (gene 10000) (UniProt Q9Y243)
Assay: NVS_ENZ_hAKT3: NovaScreen (NVS) Enzymatic Assay for human AKT serine/threonine Kinase 3 (AKT3)
Method: NVS_ENZ_hAKT3 is a biochemical, single-readout assay that uses extracted gene-proteins in a cell-free assay. Measurements were taken 1 hour after chemical dosing in a 384-well plate.NVS_ENZ_hAKT3 is one of one assay component(s) measured or calculated from the NVS_ENZ_hAKT3 assay. It is designed to make measurements of enzyme activity, a form of enzyme reporter, as detected with fluorescence intensity signals by Fluorescence and electrophoretic mobility shift technology.Data from the assay component NVS_ENZ_hAKT3 was analyzed into 1 assay endpoint. This assay endpoint, NVS_ENZ_hAKT3, was analyzed in the positive analysis fitting direction relative to DMSO as the negative control and baseline of activity. Using a type of enzyme reporter, loss-of-signal activity can be used to understand changes in the enzymatic activity as they relate to the gene AKT3. Furthermore, this assay endpoint can be referred to as a primary readout, because this assay has produced multiple assay endpoints where this one serves a enzymatic activity function. To generalize the intended target to other relatable targets, this assay endpoint is annotated to the kinase intended target family, where the subfamily is serine/threonine kinase. […]

human AKT serine/threonine Kinase 3 (AKT3), AKT3 (gene 10000), sequence (Q9Y243 whole entry, looked up): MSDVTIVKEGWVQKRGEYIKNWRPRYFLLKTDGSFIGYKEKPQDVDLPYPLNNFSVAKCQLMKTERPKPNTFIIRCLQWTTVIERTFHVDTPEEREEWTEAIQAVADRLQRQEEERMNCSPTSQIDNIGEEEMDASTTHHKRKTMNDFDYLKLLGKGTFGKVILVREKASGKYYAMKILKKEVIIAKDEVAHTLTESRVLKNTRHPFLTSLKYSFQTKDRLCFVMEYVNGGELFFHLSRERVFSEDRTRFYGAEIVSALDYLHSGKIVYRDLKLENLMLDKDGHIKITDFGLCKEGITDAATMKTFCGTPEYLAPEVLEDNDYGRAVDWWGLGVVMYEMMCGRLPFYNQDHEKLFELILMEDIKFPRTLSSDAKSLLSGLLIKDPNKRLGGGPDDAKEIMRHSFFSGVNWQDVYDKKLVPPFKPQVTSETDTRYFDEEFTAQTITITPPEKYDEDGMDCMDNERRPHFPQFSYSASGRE

| SMILES | outcome | AC50 |
| --- | --- | --- |
| CN(C)C(=S)SSC(=S)N(C)C | inactive | – |
| S=C([S-])NCCNC(=S)[S-].[Mn+2] | – | 25 µM (active) |
